A short description of assay [1]: Wnt pathway potentiators raising nuclear beta-catenin – imaging, WNT3A-conditioned medium, mouse C2C12, NPC library, primary screen (AID 1117326; in the data active = nuclear beta-catenin stimulation mostly above about 4.2%, no sharp cut-off; inactive = mostly below about 10%; note: reference of the scale not given here). As to conditions: stronger effect = higher value.
Assay [2] can be described thus: stimulators of insulin release from INS-1E, primary screen, cell-based, 5 mM glucose, NPC library (AID 1117329;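 active = compound raises insulin release from rat beta cells at 5 mM glucose, no numeric limit stated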; note: reference of the scale not given here). As to conditions: rat INS-1E insulin secretion, at 10 µM, stronger effect = higher value.
The nature of assay [3]: growth inhibition of GSK3B-pretreated HCT116 cells – cell-based, CellTiter-Glo, 0.2 to 20 µM (AID 1117336;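 active = compounds lowering colon cancer cell viability after pretreatment blocking the GSK3B kinase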). The following applies: HCT116 viability after GSK3B inhibitor, at 20 µM, stronger effect = higher value.
Assay [4] is described as follows: inhibition of endothelial tube formation, primary screen, imaging, VEGF stimulated, CD31 staining, tube area, NPC library (AID 1117340;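 active = compound that reduces growth-factor-driven endothelial tube area in a mixed cell culture, no cutoff stated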). The following applies: VEGF-stimulated ADSC/ECFC co-culture, at 10 µM, stronger effect = higher value.
The nature of assay [5]: GLP1 release stimulators, primary, NCI-H716, NPC library (AID 1117341;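 active = compound raises GLP1 secretion from the human gut endocrine cells, with no numeric limit stated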; note: reference of the scale not given here). The following applies: NCI-H716 cells, at 10 µM, stronger effect = higher value.
The nature of assay [6]: HCT116 colon cancer cell growth inhibition, primary screen, CellTiter-Glo luminescence, NPC library (AID 1117342;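 active = compounds that lower survival of HCT116 colon cancer cells in the luminescence readout, no numeric limit stated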). The following applies: at 20 µM (top of the series).
The nature of assay [7]: reduced SW480 viability measured with CellTiter-Glo, NPC library, primary (AID 1117343;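 active = compounds that lower viability of the colon cancer cells in the luminescence readout, with no numeric limit stated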). The following applies: CellTiter-Glo luminescence; at 20 µM (top of the series) unless noted.
Assay [8] in a line: NPC library primary testing for decreased DLD-1 cell viability via CellTiter-Glo (AID 1117346;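 active = compounds that lower survival of DLD-1 colon cancer cells in the luminescence readout, no cutoff given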). The following applies: DLD-1 viability, CellTiter-Glo luminescence; at 20 µM (top of the series).
A short description of assay [9]: viability loss in pontine glioma line – cell-based, JHH-DIPG-1, MIPE4.0, CellTiter-Glo, qHTS, dose response (AID 1347062; cut-off not given, nearly all actives have AC50 up to about 27 µM). As to conditions: JHH-DIPG-1 viability, CellTiter-Glo ATP luminescence.
Assay [10] in a line: viability loss in pontine glioma line – cell-based, SU-DIPG-IV, MIPE4.0, CellTiter-Glo, qHTS, dose response (AID 1347063; cut-off not given, nearly all actives have AC50 up to about 30 µM;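 note: compound exposure lasted 48 hours before the viability readout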). As to conditions: CellTiter-Glo ATP luminescence.
A short description of assay [11]: growth inhibition of DIPG cells – cell-based, MIPE4.0 library, CellTiter-Glo luminescence, qHTS (AID 1347066; cut-off not given, nearly all actives have AC50 up to about 30 µM;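 note: cells exposed to compound for 48 hours before readout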). The following applies: SU-DIPG-VI viability, CellTiter-Glo ATP luminescence.
Assay [12] is described as follows: growth inhibition of DIPG cells – cell-based, MIPE5.0 library, qHTS (AID 1347068; cut-off not given, nearly all actives have IC50 up to about 30 µM). As to conditions: SU-DIPG-XXV viability.
The nature of assay [13]: viability loss with induced miR-34 in A549 – imaging, A549 dox-inducible miR-34, nuclei and caspase counts, primary screen (AID 1347080;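 active = compounds whose cell count with miR-34 switched on is under 0.7 times the count with it off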). As to conditions: A549 miR-34 inducible, Hoechst nuclei count, 48 h.
Assay [14] can be described thus: MELAS cybrid and Rieske KO viability enhancers – cell-based, MELAS cybrids, Rieske KO mouse fibroblasts, CellTiter-Glo, primary screen (AID 1508586;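 active = mean z-score across replicates of 1.96 or higher in either the MELAS or the Rieske mutant cell line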;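 note: z relative to plate mean and SD of compound and empty wells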). The following applies: low glucose.
A short description of assay [15]: viability loss in pontine glioma line – cell-based, SU-DIPG-XXV, MIPE5.0, CellTiter-Glo, qHTS, dose response (AID 1347065).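 Note: cells exposed to compound for 48 hours before ATP readout.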 The following applies: CellTiter-Glo ATP luminescence.
Assay [16] can be described thus: JHH-DIPG-1 glioma cell viability, MIPE5.0 library, CellTiter-Glo luminescence, qHTS (AID 1347067).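 Note: cells exposed to compound for 48 hours before readout.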 The following applies: JHH-DIPG-1 glioma viability, CellTiter-Glo ATP luminescence.
Assay [17] in a line: blockers of cellular phospholipid synthesis – cell-based, LOPAC library, screen 4, primary screen (AID 1347384; call rule not given here). The following applies: animal cells, phospholipid biosynthesis inhibition screen; at 10 µM.
Assay [18] is described as follows: galactose survival enhancers in mitochondrial complex I cybrids – cell-based, galactose medium, ATP luminescence, primary screen (AID 1645843;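 active = z-score of at least 1.8 in each of two replicates, scored against plate mean and spread of sample wells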;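 note: positive z means more ATP and so rescue of galactose-driven cybrid death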). As to conditions: complex I mutant cybrid cells, 72 h, stronger effect = higher value.
Where [19] appears, read: stronger effect = lower value, cell number ratio, induced over uninduced.
[20] abbreviates: measured here: relative caspase fold change +Dox/-Dox.
[21] abbreviates: measured here: total cells with miR-34 induction, stronger effect = lower value.
Setting [22] is: measured here: total cells without miR-34 induction.

Inconclusive results are not listed. The source made the active and inactive calls. Unless noted, no cut-off is given here; in the data, nearly all actives have AC50 up to about 26 µM.

On to `CCOC(=O)c1c(C)n(C)c2ccc(O)cc12`, for which the nuclear beta-catenin stimulation is 0.7% (inactive) in assay [1] (at 10 µM) and 2.1% in assay [1] (stimulation, at 2 µM). In addition, in [2], the insulin secretion stimulation was 0.5% (inactive). The viability decrease in assay [3] is -5.75% (inactive). In addition, the tube area decrease in assay [4] is -15.4% (inactive). In addition, the GLP1 secretion stimulation in assay [5] is 3.6% (inactive). In addition, the inhibition of viability in assay [6] was 0% (inactive). For the same molecule, the viability decrease (inhibition) in assay [7] is 7% (inactive); in [8] it was -0.8% (inactive). Moreover, the molecule was called inactive in assay [9], in assay [10], in assay [11] and in assay [12]. Besides, the fold change was 0.886 (inactive) in assay [13] (setting [19]) and 0.841 in assay [13] (setting [20]). Also, the values for the cell count in assay [13] (setting [21]) and in assay [13] (setting [22]) were 7760 and 8760, respectively. Also, the z-score is -0.277 (inactive) in assay [14] (MELAS cybrid survival, CellTiter-Glo 48 h, stronger effect = higher value) and 0.616 in assay [14] (Rieske KO mouse fibroblast survival, CellTiter-Glo 72 h).
Turning to `N[C@@H](Cc1c[nH]c2ccc(O)cc12)C(=O)O`, the nuclear beta-catenin stimulation in assay [1] (at 10 µM) is 1.6% (inactive); in assay [1] (stimulation, at 2 µM), 3.9%. In assay [2], the insulin secretion stimulation was 2.1% (inactive). Also, the viability decrease in assay [3] was -0.3% (inactive). Besides, the tube area decrease in assay [4] is 1.7% (inactive). Besides, in assay [5], the GLP1 secretion stimulation was 3.1% (inactive). Also, the inhibition of viability in assay [6] was 2.5% (inactive). The results for the viability decrease (inhibition) in assay [7] and in assay [8] were -17.1% (inactive) and -5.7% (inactive), respectively. Moreover, the molecule was called inactive in [10], in [15], in assay [11], in [16], in assay [12] and in assay [17]. For the same molecule, the fold change in assay [13] (setting [19]) was 1.04 (inactive); in assay [13] (setting [20]), 0.787. Also, the cell count in assay [13] (setting [21]) was found to be 10300; in assay [13] (setting [22]) it was 9860. In addition, the z-score in assay [18] was 0.37 (inactive).
With `O=[N+]([O-])c1cncn1CCN1CCOCC1`, the nuclear beta-catenin stimulation was -1.1% (inactive) in [1] (at 10 µM) and 0.4% in assay [1] (stimulation, at 2 µM). Further, the insulin secretion stimulation in assay [2] is 0.4% (inactive). In assay [3], the viability decrease was -4.6% (inactive). In [4], the tube area decrease was 13.6% (inactive). In addition, the GLP1 secretion stimulation in [5] is -1.3% (inactive). In assay [6], the inhibition of viability is -5% (inactive). Moreover, the viability decrease (inhibition) in assay [7] was -2.7% (inactive); in assay [8] it was -11.2% (inactive). The outcome in [15], in assay [16] and in [12] was inactive.
Consider `N#Cc1c(N(CC(=O)O)CC(=O)O)sc(C(=O)O)c1CC(=O)O`, for which the nuclear beta-catenin stimulation is -1.5% (inactive) in [1] (at 10 µM) and -0.9% in assay [1] (stimulation, at 2 µM). Besides, in [2], the insulin secretion stimulation was 4.8% (inactive). Also, the viability decrease in assay [3] is -2.4% (inactive). Besides, in assay [4], the tube area decrease is 0% (inactive). The GLP1 secretion stimulation in assay [5] was -1.7% (inactive). In [6], the inhibition of viability was -4% (inactive). In addition, the viability decrease (inhibition) in [7] is -7.1% (inactive); in [8], -13.8% (inactive). In addition, the call in assay [15], in [11], in assay [16] and in [12] was inactive.

These data come from PubChem BioAssay.
